{"source": "PubChem BioAssay AID492998", "about": "(Southern Research Specialized Biocontainment Screening …, 2010)", "note": "Screen size: about 2,300 compounds; about 550 (24%) were called active. Not all results are given here. Results with a measured potency or affinity are listed apart. Unmarked numbers belong to inactive results. The rule behind the calls is not given here."}
{"test": "Vero E6 cell cytotoxicity, dose response, cytotoxicity control for non-replicating M. tuberculosis project, secondary assay (AID 492998);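 note: 100% = vehicle-treated cells and 0% = background wells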", "conditions": "series mostly up to 20 µM; viability: at the top concentration", "units": {"viability": "%"}}
{"smiles": "O=C(OCCCCN1C(=O)c2ccccc2C1=O)c1ccc(Br)o1", "viability": 112}
{"smiles": "O=C(COc1ccc2ccccc2c1)Nc1nccs1", "viability": 96.3}
{"smiles": "COc1ccc(C2(O)CCN(CC(=O)Nc3nc(-c4ccccc4)cs3)CC2)cc1", "viability": 86.3}
{"smiles": "O=C(CCS(=O)(=O)c1ccccc1)Nc1nnc(-c2ccco2)o1", "viability": 84.5}
{"smiles": "CC(C)Cc1nnc(NC(=O)CCS(=O)(=O)c2ccc(Cl)cc2)s1", "viability": 76.8}
{"smiles": "Cc1cccc(NC(=O)COC(=O)CCc2c[nH]c3ccccc23)c1C", "viability": 110}
{"smiles": "O=C(COC(=O)COc1ccc(Nc2ccccc2)cc1)NCc1ccco1", "viability": 101}
{"smiles": "c1ccc2[nH]c(NC3=NCCC3)nc2c1", "viability": 94.7}
{"smiles": "O=C(Nc1nc2ccccc2[nH]1)c1ccc(F)cc1", "viability": 87.5}
{"smiles": "CCOc1ccc(C(=O)Nc2nc3ccccc3[nH]2)cc1OCC", "viability": 77.5}
{"smiles": "Cc1cc2n(n1)SC(Nc1ccccc1)N2", "note": "(stereo not drawn)", "viability": 86.7}
{"smiles": "Nc1ccc(C(=O)N/N=C\\C=C\\c2ccc([N+](=O)[O-])cc2)cc1", "viability": 93.4}
{"smiles": "CCCOC(=O)c1cc(-c2ccc(C=O)o2)ccc1Cl", "viability": 96.6}
{"smiles": "CCCCCCCCCCn1cc(C(C)=O)c(=O)[nH]c1=O", "viability": 102}
{"smiles": "CCC(CC)COC(=O)C(C#N)c1nc2ccccc2nc1N1CCN(CC)CC1", "note": "(stereo not drawn)", "viability": 79.7}
{"smiles": "CC(CCc1ccccc1)NC(=O)COC(=O)c1cccs1", "note": "(stereo not drawn)", "viability": 99.3}
{"smiles": "COc1ccc(N2C(=O)NC(=O)/C(=C/c3ccc([N+](=O)[O-])s3)C2=O)cc1", "viability": 84.4}
{"smiles": "O=C(NCCC1=CCCCC1)c1ccc(Br)o1", "viability": 87.7}
{"smiles": "Cc1n[nH]c(=S)n1/N=C/c1ccc(OCc2ccc(Cl)cc2Cl)cc1", "viability": 95}
{"smiles": "Cc1cc(-c2c(C)[nH]n(-c3ccccc3)c2=O)n[nH]1", "viability": 79.9}
{"smiles": "O=C1CC(N2CCC(C(=O)N3CCCCC3)CC2)C(=O)N1", "note": "(stereo not drawn)", "viability": 106}
{"smiles": "CCC(=O)c1ccc(OCc2ccc(C(=O)OC)cc2)cc1", "viability": 93.7}
{"smiles": "CCOC(=O)C1=C(c2ccccc2)NC(N)=NC1c1ccc(OCc2ccc(Cl)cc2)c(OC)c1", "note": "(stereo not drawn)", "viability": 83.5}
{"smiles": "CCOC(=O)C(=O)NC12CC3CC(CC(C3)C1)C2", "viability": 102}
{"smiles": "COC(=O)c1cc(-c2ccc(OC)cc2)on1", "viability": 96.7}
{"smiles": "O=C1OC(/C=C/c2ccccc2)=NC/1=C\\c1cccnc1", "viability": 101}
{"smiles": "CCC1CCC(c2nnc(-c3ccc([N+](=O)[O-])cc3)o2)CC1", "note": "(stereo not drawn)", "viability": 106}
{"smiles": "O=C(OCc1cccc([N+](=O)[O-])c1)c1ccc2ccccc2n1", "viability": 94.8}
{"smiles": "O=c1c2c([N+](=O)[O-])cc([N+](=O)[O-])cc2nc2ccccn12", "viability": 90}
{"smiles": "CCCNC(=O)COC(=O)c1cc2c(=O)n3ccccc3nc2s1", "viability": 103}
{"smiles": "CN1/C(=C\\C=N\\NC(=O)c2cccnc2)C(C)(C)c2ccccc21", "viability": 97.1}
{"smiles": "O=C(OCC(=O)N1CCc2ccccc2C1)c1cccc([N+](=O)[O-])c1", "viability": 99.2}
{"smiles": "COc1cc(/C=N/NC(=O)c2ccncc2)ccc1OC(=O)c1cccc(F)c1", "viability": 97.5}
{"smiles": "Clc1cccc(CNCCNCc2cccc(Cl)c2)c1", "viability": 84.5}
{"smiles": "CCOC(=O)Nc1cccc(OCC(=O)Nc2ccccc2OC)c1", "viability": 92.2}
{"smiles": "COc1ccc(NC(=O)COc2ccccc2)cc1Cl", "viability": 89.8}
{"smiles": "Clc1ccc(Cl)c(OCCCCNCc2ccccc2)c1", "viability": 86.6}
{"smiles": "Cc1ccc(NC(=O)CCSc2nnc(Cc3ccccc3)o2)cc1", "viability": 97.4}
{"smiles": "O=S(=O)(c1ccc(OCC2CO2)cc1)c1ccc(OCC2CO2)cc1", "note": "(stereo not drawn)", "viability": 88.2}
{"smiles": "COc1ccc(CCOC(=O)c2ccc(N)c([N+](=O)[O-])c2)cc1", "viability": 89.5}
{"smiles": "CCCCN1C(=O)C2(NNc3ccccc3O2)c2ccccc21", "note": "(stereo not drawn)", "viability": 93.7}
{"smiles": "Cc1ccc(NC(=O)COC(=O)CCc2c[nH]c3ccccc23)cc1[N+](=O)[O-]", "viability": 106}
{"smiles": "Cc1cc(NC(=O)c2cc([N+](=O)[O-])cc([N+](=O)[O-])c2)no1", "viability": 99.3}
{"smiles": "CC(NC(=O)COc1ccc(-c2ccccc2)cc1)C1CCCO1", "note": "(stereo not drawn)", "viability": 102}
{"smiles": "COc1ccc(C(=O)NNC2=C(C(=O)C(F)(F)F)CCC2)cc1", "viability": 79.2}
{"smiles": "CCCCNC(=O)COC(=O)c1cc(F)c(F)cc1Cl", "viability": 105}
{"smiles": "COc1cc(CNC2CCCC2)cc(Cl)c1OCc1ccc(F)cc1", "viability": 72.3}
{"smiles": "Clc1ccc(OCCCNCc2ccccc2)c2ccccc12", "viability": 75.4}
{"smiles": "O=C(Cc1c(F)cccc1Cl)Nc1ncc([N+](=O)[O-])s1", "viability": 89.8}
{"smiles": "Cc1nc(C)c(/C(O)=C/c2nc3ccccc3oc2=O)s1", "viability": 85.2}
{"smiles": "Cc1cccc2c(CC(=O)O)noc12", "viability": 94.5}
{"smiles": "CC(C)(C)c1cc(CN2CCC(O)CC2)cc(C(C)(C)C)c1O", "viability": 114}
{"smiles": "Cc1ccnc(-n2sc3ccccc3c2=O)n1", "viability": 82.7}
{"smiles": "Cc1ccc(-n2sc3ccccc3c2=O)cc1", "viability": 88.5}
{"smiles": "Cn1c(=O)c(Oc2ccc(F)cc2)c(O)c2ccccc21", "viability": 95}
{"smiles": "CSC1=N/C(=C\\c2ccc3c(c2)OCO3)C(=O)S1", "viability": 105}
{"smiles": "O=C(COC(=O)c1ccc(Br)o1)NCCCc1ccccc1", "viability": 98.4}
{"smiles": "Cc1ccccc1C(=O)Nc1nnc(-c2ccco2)o1", "viability": 75.4}
{"smiles": "Cc1ccsc1C(=O)OCC(=O)Nc1nnc(-c2ccccc2)o1", "viability": 110}
{"smiles": "O=C(NC1CCCC1)c1cc(-c2cccs2)on1", "viability": 101}
{"smiles": "Cc1ccc(NC(=O)CCSc2nnc(-c3ccco3)o2)cc1", "viability": 103}
{"smiles": "O=C(Nc1nnc(C2=COCCO2)o1)c1ccc(Cc2ccccc2)cc1", "viability": 98.7}
{"smiles": "O=C(Nc1ccc(Cl)cc1)C1CCCC1", "viability": 98.3}
{"smiles": "O=C(O)c1ccc(-n2nc(C(F)(F)F)c3c2CCCC3)cc1", "viability": 98.3}
{"smiles": "Brc1c(-c2ccc3c(c2)OCO3)nc2ncccn12", "viability": 97.5}
{"smiles": "COc1ccc(CC(=O)OCC(=O)Nc2ccc(Br)cc2)cc1", "viability": 96.7}
{"smiles": "CN1CCN(/N=C/c2ccc(-c3ccc([N+](=O)[O-])cc3Cl)o2)CC1", "viability": 90.6}
{"smiles": "O=C(Nc1ccc2c(c1)CCC2)c1ccc(Br)o1", "viability": 93.6}
{"smiles": "COC(=O)COc1cccc(NC(=O)c2cccc(C)c2)c1", "viability": 99.5}
{"smiles": "CCCCN(C)C(=O)c1cc2cc3ccc(OC)cc3nc2s1", "viability": 86.7}
{"smiles": "O=C(Nc1cccc([N+](=O)[O-])c1)C1COc2ccccc2O1", "note": "(stereo not drawn)", "viability": 93.8}
{"smiles": "O=C(N/N=C/c1ccc(OC(=O)c2ccco2)cc1)c1ccccn1", "viability": 101}
{"smiles": "Cc1ccc(OC(=O)CCS(=O)(=O)c2ccc(C)cc2)cc1", "viability": 101}
{"smiles": "CC1=NN(C(=O)c2ccc(Br)cc2)C(O)(c2ccccc2)C1", "note": "(stereo not drawn)", "viability": 81.5}
{"smiles": "CC1(c2nnc(-c3ccc(F)cc3)o2)CC(c2cccc(Cl)c2)=NO1", "note": "(stereo not drawn)", "viability": 97.2}
{"smiles": "COc1cccc(COC(=O)CCNC(=O)c2ccc(Br)cc2)c1OC", "viability": 98.2}
{"smiles": "CCOc1cc(-c2sc(Nc3cc(C)ccc3OC)n[n+]2-c2ccccc2)ccc1OC", "viability": 99.9}
{"smiles": "CN1CCN(c2cc3c(cc2F)c(=O)c(C(=O)O)cn3CCF)CC1", "viability": 99.5}
{"smiles": "Cc1ccccc1C(=O)NN1CC(C(=O)OCc2ccc(Cl)c(Cl)c2)CC1=O", "note": "(stereo not drawn)", "viability": 104}
{"smiles": "COc1ccc(OCCOC(=O)c2cccs2)cc1", "viability": 99.2}
{"smiles": "CCCOC(=O)c1ccc(OC(=O)c2ccco2)cc1", "viability": 94.4}
{"smiles": "COc1ccc(NC(=O)C(=O)NNC(=O)C(C)Oc2ccc(Cl)cc2Cl)cc1", "note": "(stereo not drawn)", "viability": 92.2}
{"smiles": "O=C(COc1ccc([N+](=O)[O-])cc1)NNC(=O)c1cccs1", "viability": 112}
{"smiles": "CCc1ccc(OCCCC(=O)NCc2ccco2)cc1", "viability": 110}
{"smiles": "C/C(=N\\NC(=O)c1ccco1)c1cc(Cl)sc1Cl", "viability": 92.5}
{"smiles": "COc1ccc(OCCC(=O)OCC(=O)Nc2ccc(Br)cc2)cc1", "viability": 104}
{"smiles": "CC(C(=O)OCC(=O)c1ccccc1)N1C(=O)C2C3CCC(C3)C2C1=O", "note": "(stereo not drawn)", "viability": 98.4}
{"smiles": "COc1cccc(C(=O)OCC(=O)c2ccc(Br)s2)c1OC", "viability": 108}
{"smiles": "COc1ccccc1C1=Nn2c(nnc2C2CCCCC2)SC1", "viability": 97.1}
{"smiles": "c1nc2n(n1)C1=C(CCCC1)C1(CCCCC1)N2", "viability": 104}
{"smiles": "O=C(Nc1ccc(Cl)cc1Cl)c1cccc(N2C(=O)C=CC2=O)c1", "viability": 105}
{"smiles": "O=c1c2cc(Cl)ccc2oc2nc3n(c(=O)c12)CCCS3", "viability": 94.8}
{"smiles": "CCCc1nnc(NC(=O)c2cc3ccccc3oc2=O)s1", "viability": 102}
{"smiles": "COCc1[nH]nc2c1C(c1sccc1C)C(C#N)=C(N)O2", "note": "(stereo not drawn)", "viability": 90.7}
{"smiles": "O=C(CCC1CCCCC1)NCc1cccs1", "viability": 107}
{"smiles": "CCc1ccc(OCC(=O)c2c(O)c3ccccc3oc2=O)cc1", "viability": 110}
{"smiles": "Oc1cc(NCc2cccnc2)ccc1-c1nc2ccccc2o1", "viability": 70.9}
{"smiles": "COc1cc(/C=N/Nc2cccc3cccnc23)cc(OC)c1O", "viability": 88.8}
{"smiles": "COc1ccc(/C=C/c2nc3ccccc3c(=O)o2)cc1", "viability": 93.3}
{"smiles": "C/C(O)=C\\c1nc2ccccc2oc1=O", "viability": 83.7}
{"smiles": "CC(=O)c1ccc(-c2nnc(CCC(=O)N(C)Cc3cccc4cnccc34)o2)s1", "viability": 103}
{"smiles": "c1coc(CNc2nc(N3CCCCC3)nc3ccccc23)c1", "viability": 82.4}
{"smiles": "O=[N+]([O-])c1ccc(CSc2nnc(-c3cccnc3)o2)cc1", "viability": 96.4}
{"smiles": "CC1CCN(C(=O)COC(=O)CCc2c[nH]c3ccccc23)CC1", "viability": 87.8}
{"smiles": "Cc1ccc(N=N/C(=C\\O)C(=O)c2ccncc2)cc1", "viability": 101}
{"smiles": "CCOC(=O)Nc1cccc(OCC(=O)Nc2ccc(OC)cc2OC)c1", "viability": 92.2}
{"smiles": "O=C(Nc1ncc([N+](=O)[O-])s1)c1ccc2c(c1)OCO2", "viability": 72.5}
{"smiles": "Cc1ccc(NC(=O)COC(=O)C2=COCCO2)c([N+](=O)[O-])c1", "viability": 97.8}
{"smiles": "O=C(Nc1nccs1)c1ccc2ccccc2c1", "viability": 90.7}
{"smiles": "O=C(COC(=O)c1cc(Br)ccc1O)Nc1ccc2c(c1)OCO2", "viability": 105}
{"smiles": "COc1ccc2nc(/N=C(\\N)NC(=O)C(C)(C)C)nc(C)c2c1", "viability": 84.7}
{"smiles": "COc1ccc(Nc2ccccc2N)cc1", "viability": 70.4}
{"smiles": "Cc1cccc(NC(=O)c2cc3ccccc3oc2=O)c1", "viability": 75.2}
{"smiles": "CCc1ccc(N2C(=O)NC(=O)/C(=C\\C=C\\c3ccco3)C2=O)cc1", "viability": 95}
{"smiles": "O=C(COc1ccc2ccccc2c1)NNC(=O)c1cccs1", "viability": 106}
{"smiles": "CCc1c(C)c2ccc(OCC(=O)OC)cc2oc1=O", "viability": 99.3}
{"smiles": "O=C(O/N=C/c1ccc2c(c1)OCO2)c1ccc([N+](=O)[O-])cc1", "viability": 95}
{"smiles": "CCC(=O)Nc1ccc(C(=O)NNC(=O)c2cc([N+](=O)[O-])cc([N+](=O)[O-])c2)cc1", "viability": 91.2}
